Source: PubChem (National Center for Advancing Translational Sciences (NCATS))
SW480 rereplic: inducers of DNA re-replication in SW480 colon cancer cells; 1.8% of 340,000 active; Potency, µM (highest dose often 46.1 µM), for the others: at the highest dose re-replication activation, hits mostly activators; SW480 DNA re-replication, Hoechst DNA content imaging, 48 h; note: % of control where 0% means no effect; nearly all actives have a fitted effect of over 55% in size
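Hoechst fluorescence of nuclei (405 nm excitation, 500-530 nm emission) measured by plate-scanning imager after 48 hr compound exposure at 37 C; re-replication scored as increased number of nuclei with elevated intensity.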
KB-3-1 tox: kills parental KB-3-1 adenocarcinoma cells. KB-3-1 viability, CellTiter-Glo ATP luminescence, 72 h. Potency, µM (top dose mostly 46.1 µM), hits mostly cytotoxic. 1.4% of 400,000 active. AID 1347075; note: % is set by controls: 0 for no effect and ±100 for the full control effect; nearly all actives have a fitted effect of over 60% in size
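Parental KB-3-1 viability, qHTS format: 72 h compound exposure, 37 °C; CellTiter-Glo; media-only wells and DMSO plates as controls; concentration-effect fits on corrected data.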
HT1080 IDH1KD tx: toxicity to HT-1080 IDH1 knockdown cells (counter line) | Potency, µM (highest dose often 46.1 µM), for inactives: at the top dose activity, negative = toxicity, actives largely listed as cytotoxic | HT-1080 IDH1 knockdown viability, ATP luminescence, 48 h | 2% of 360,000 active;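 note: 0% = DMSO wells and -100% = cell-free medium wells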
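Luminescent ATP read-out (CellTiter-Glo, 10 min at room temperature) after 48 h compound exposure at 37 °C gave viability of IDH1-knockdown HT-1080 cells. Activity was normalised to DMSO and cell-free wells, then fitted as concentration-response curves.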
KB-V1 cytotox: KB-V1 MDR subline cytotoxicity; KB-V1 MDR cells viability, CellTiter-Glo, 72 h; Potency, µM (titrated, usually from 46.1 µM), actives largely listed as cytotoxic; 3.4% of 400,000 active; note: % is set by controls: 0 for no effect and ±100 for the full control effect; nearly all actives have a fitted effect of over 60% in size
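Cytotoxicity via CellTiter-Glo luminescence after 72 h compound exposure at 37 degrees C. Cells: drug-selected KB-V1 line, DMEM phenol-red free plus 10% FBS. Compounds tested at multiple concentrations; normalized data fitted to concentration-effect curves.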
HT1080NT lethal: kills 2HG-producing HT-1080-NT fibrosarcoma cells. HT-1080-NT fibrosarcoma viability, CellTiter-Glo ATP luminescence, 48 h. Potency, µM (doses to about 46.1 µM), for inactives: top-dose activity, negative = less viability, hits mostly cytotoxic. AID 686970. 1.6% of 360,000 active;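 note: NT is the 2HG producing partner of a matched IDH1 knockdown line; 0% = DMSO-treated cells and -100% = media-only wells without cells; nearly all actives have a fitted effect of over 55% in size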
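Fibrosarcoma NT cells, 750 per well in 5% FBS RPMI, were exposed to compound for 48 hours. Viability: CellTiter-Glo luminescence.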
MCF10A rereplic: DNA re-replication induction in MCF 10a cells; MCF 10A DNA re-replication, Hoechst nuclear intensity, 48 h; Potency, µM (top dose mostly 46.1 µM), for inactives: at the highest dose activity, positive = re-replication, usual class: activators; 2.9% of 350,000 active; AID 624296; note: % of control where 0% means no effect; nearly all actives have a fitted effect of over 50% in size
* = called active by the depositor; i = inactive; ? = inconclusive; . = no result given; [ ] = another dose, or the depositor's remark. Hits are enriched below; roughly 8% of the tested compounds scored in any of these assays. Calls come from the whole dose curve; as a rule, active = well fitted curve in the direction sought with a large enough effect; inconclusive = small, poorly fitted or top-dose-only effect, or another doubt; inactive = no such curve, though single readings can be large; an effect the other way counts as inactive or inconclusive. Potency is the fitted concentration of half-maximal effect.

SMILES | SW480 rereplic | KB-3-1 tox | HT1080 IDH1KD tx | KB-V1 cytotox | HT1080NT lethal | MCF10A rereplic
O=C(CN1C(=O)NC2(CCCC2)C1=O)Nc1cccc(Cl)c1 | 1% | i | 2% | ? | -1% | 1%
S=C(NCCC(c1ccccc1)c1ccccc1)Nc1cccc(Cl)c1 | -2%[9.22 µM] | i | ? | ? | ? | ?
Cc1cc(C)c(C(N)=O)c(SCC(=O)c2cc(C)c(C)cc2C)n1 | -2% | i | -24% | ? | -16% | -6%
C=CCC[C@@H](Cc1ccc(F)cc1)C(=O)OC[C@H](Cc1c[nH]c2ccccc12)NC(=O)[C@@H](CC=C)CC(=O)N[C@H](CO)Cc1ccccc1 | 3.7µM* | i | -27% | ? | -20% | 21%
CCN(CC)S(=O)(=O)c1ccc(-c2nnc(SCC(=O)c3ccc(OC)cc3)o2)cc1 | 5% | i | 0% | i | -2% | -14%
CCOc1ccccc1NC(=O)n1ncc2cc(Cl)ccc21 | . | i | . | i | . | .
CC(=O)n1cc(N(C(=O)CCl)c2ccc(Cl)cc2)c2ccccc21 | 2.6µM* | ? | 6.5µM* | ? | 2.3µM* | ?
Cc1ccc(C(C(=O)NCC2CCCO2)N(Cc2ccccc2)C(=O)c2ccc(-c3ccccc3)[nH]2)o1 (configuration not stated) | ? | i | ? | i | -27% | ?
Cc1ccc(NC(=O)CSc2nc(N)cc(N)n2)cc1S(=O)(=O)N1CCOCC1 | 3.7µM* | i | -5% | i | -7% | ?
O=C(OCC1OC(OC(=O)c2cc(O)c(O)c(OC(=O)c3cc(O)c(O)c(O)c3)c2)[C@@H](OC(=O)c2cc(O)c(O)c(OC(=O)c3cc(O)c(O)c(O)c3)c2)C(OC(=O)c2cc(O)c(O)c(OC(=O)c3cc(O)c(O)c(O)c3)c2)C1OC(=O)c1cc(O)c(O)c(OC(=O)c2cc(O)c(O)c(O)c2)c1)c1cc(O)c(O)c(OC(=O)c2cc(O)c(O)c(O)c2)c1 (some centres not stated) | -15% | . | . | . | . | -11%
CCOC(=O)C1(CCCc2ccccc2)CCN(Cc2cnc(C)s2)CC1 | 4% | i | ? | ? | 18µM* | ?
COCCN1C(=O)c2ccc(C(=O)Nc3nccs3)cc2C1=O | 1.2µM* | i | 1%[9.24 µM] | i | -4% | ?
CCOc1ccc(Cl)cc1CNCCCSc1nc(C)cc(C)n1 | ? | i | -25% | i | ? | -1%
CCc1ccc(-c2csc3[n+]2CCN3C(C)=O)cc1 | 2.3µM* | i | -4% | i | 0% | ?
CCCn1c(=O)sc2cc(NC(=O)c3ccc(OC)c(Br)c3)ccc21 | . | 23µM* | . | i | . | .
COc1ccc(N2CCN(C(=O)CNC(=O)Cn3cnc4sc(C)c(C)c4c3=O)CC2)cc1 | 0% | i | 7% | i | 15% | 0%
COc1ccc(C)cc1NC(=O)C1CCCN(c2ncnc3onc(C)c23)C1 (configuration not stated) | . | i | . | i | . | .
CCOC(=O)CSc1nnc([C@H](Cc2ccccc2)NC(=O)OC(C)(C)C)o1 | 1% | i | -21% | i | 8% | -4%
O=C(N/N=C/C=C\c1ccccc1[N+](=O)[O-])c1cc(-c2ccc3ccccc3c2)n[nH]1 | 8.2µM* | i | 15µM* | i | 13µM* | 10µM*
Cc1ccc(CNc2ncccc2-c2nc3cc(Cl)ccc3o2)cc1 | -1% | i | -7% | ? | ? | ?
CCOC(=O)CC(=O)CSc1nc2ccccc2c(=O)n1CCc1ccc(S(N)(=O)=O)cc1 | . | i | . | i | . | .
Cc1cccc(N(CC(=O)NC2CCCCC2)C(=O)c2ccc(C)s2)c1 | 7.3µM* | i | ? | i | 2% | ?
COc1ccc(N2CCN(c3ncnc4c3cnn4-c3ccc(C)cc3C)CC2)cc1 | -4% | i | 15% | 4.6µM* | 5% | 0%
CCCC[C@@H]1CNC(=S)N1CCC12CC3CC(CC(C3)C1)C2 | 4% | i | -9% | ? | -8% | 16µM*
CCCC(O)(CCC)C(=O)NN(C(=O)CCl)c1ccccc1 | ? | i | ? | i | ? | 15µM*
SMILES | SW480 rereplic | KB-3-1 tox | HT1080 IDH1KD tx | KB-V1 cytotox | HT1080NT lethal | MCF10A rereplic
Nc1ncnc2c1cnn2-c1ccccc1 | -15% | i | 5% | ? | -2% | 5%
Cc1ccnc2c(N)cccc12 | . | ? | . | i | . | .
Clc1ccc(CN(CCCNc2ncnc(NCCCc3cnc[nH]3)n2)c2ccc(Br)cn2)cc1Cl | . | ? | . | i | . | .
O=C(CCN1CCN(CCO)CC1)Nc1ccccc1 | -5% | i | -3% | i | 3% | 0.65µM*
Cc1ccc(OCc2cc(C(=O)NC3CCCCC3)no2)cn1 | -28% | ? | 15µM* | ? | ? | -1%
CCc1nccn1C(=O)c1cnn2c(C(F)F)cc(-c3ccc(C)cc3)nc12 | ? | ? | 2% | ? | 2% | 18µM*
Nc1nonc1-n1nnc(C(=O)N/N=C/c2cc(Br)ccc2O)c1CNc1ccccc1 | ? | ? | 23µM* | i | ? | 7.3µM*
Cc1cccc(-c2noc(-c3ccc(NCc4cccnc4)c([N+](=O)[O-])c3)n2)c1 | . | i | . | i | . | .
Cc1ccc(-c2csc(NC(=O)CSc3nc4ccccc4c(=O)n3CCCN(C)C)n2)cc1 | ? | ? | 23µM* | ? | ? | ?
CCC1CN(S(=O)(=O)c2cc(-c3cc(C)no3)ccc2C)c2cc(Cl)ccc2O1 (configuration not stated) | . | i | . | i | . | .
CC(C)(C)S(=O)N1Cc2cc(C(=O)NCc3ccc(Oc4ccccc4)cc3)nc(-c3cccc(-c4cc5ccccc5o4)c3)c2[C@@H]1CCO (some centres not stated) | . | ? | ? | ? | 23µM* | .
N#CSCC(=O)c1cccc2ccccc12 | ? | ? | ? | i | ? | 18µM*
CC(/C=N/NC(=O)c1cc(-c2ccc(C)s2)[nH]n1)=C\c1ccccc1 | ? | 21µM* | 7.3µM* | ? | 5.2µM* | 6.5µM*
O=C1OCCN1C(=O)[C@H]1[C@H](c2ccc(Cl)cc2)C(c2ccccc2)=NN1c1ccccc1 | ? | i | -16% | i | -11% | ?
CCn1c2ccccc2c2cc(NC(C)=O)ccc21 | 0% | i | -4% | ? | 2% | -2%
CCOC(=O)c1cnc2c(cnn2C)c1NCCC(O)C(F)(F)F (configuration not stated) | -20% | i | -14% | 6.5µM* | 4% | 8%
CCN1CCN(c2ncc3c(n2)CC(c2cc(OC)c(OC)c(OC)c2)CC3=O)CC1 (configuration not stated) | 4.1µM* | ? | 4.1µM* | i | ? | 21µM*
O=C(Nc1ccc2oc(-c3ccncc3)nc2c1)c1ccc([N+](=O)[O-])o1 | 2.6µM* | ? | 16µM* | i | 6.5µM* | 4.1µM*
C=C(C)COc1ccc(-c2ncnc(C(F)(F)F)c2-c2ccc(OC)cc2)c(O)c1 | ? | ? | -16% | ? | -18% | ?
